Experimental data from PubChem BioAssay (EPA / NIEHS).
Records with an inconclusive call do not appear. Calls of active or inactive are those of the source. The calls were made as follows, unless noted: active = hit-call score of the fitted dose curve at least 0.9, where 1 is the maximum; inactive = score below 0.9.

Assays:
[1] = target: Glucocorticoid receptor (Homo sapiens) (UniProt P04150); assay: ATG_GR_TRANS: Attagene TRANS-FACTORIAL HepG2 Assay for human Glucocorticoid Receptor (GR) (AID 2282978; active = hit-call score of the fitted dose curve at least 0.9, where 1 is the maximum;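 also: activators score as hits since higher reporter transcript over DMSO is fitted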); conditions: HepG2 Attagene TRANS GR reporter, mRNA transcription
Glucocorticoid receptor (Homo sapiens), sequence (P04150 whole entry, looked up, the tested form may be a part): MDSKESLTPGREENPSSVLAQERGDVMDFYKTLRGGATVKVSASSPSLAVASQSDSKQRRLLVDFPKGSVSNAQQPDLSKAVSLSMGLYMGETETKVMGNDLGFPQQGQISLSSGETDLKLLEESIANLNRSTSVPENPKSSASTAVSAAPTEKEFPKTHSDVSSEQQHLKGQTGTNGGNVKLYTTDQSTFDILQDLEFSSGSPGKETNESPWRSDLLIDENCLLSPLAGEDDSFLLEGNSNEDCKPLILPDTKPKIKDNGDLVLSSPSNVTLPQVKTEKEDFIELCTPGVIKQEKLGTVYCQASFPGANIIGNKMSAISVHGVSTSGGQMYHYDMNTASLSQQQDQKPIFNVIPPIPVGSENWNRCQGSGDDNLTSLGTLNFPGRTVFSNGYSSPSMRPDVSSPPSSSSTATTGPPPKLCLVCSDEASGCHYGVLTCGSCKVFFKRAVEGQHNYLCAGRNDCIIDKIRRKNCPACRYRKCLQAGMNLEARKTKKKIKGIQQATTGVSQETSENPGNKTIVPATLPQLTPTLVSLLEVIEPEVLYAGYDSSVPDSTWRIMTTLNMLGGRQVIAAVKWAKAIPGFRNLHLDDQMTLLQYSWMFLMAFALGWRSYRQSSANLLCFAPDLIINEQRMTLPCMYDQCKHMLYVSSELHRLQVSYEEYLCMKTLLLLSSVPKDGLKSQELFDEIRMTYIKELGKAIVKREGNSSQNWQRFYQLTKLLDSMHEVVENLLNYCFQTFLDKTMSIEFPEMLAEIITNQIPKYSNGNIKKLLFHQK
Outline: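 Reporter transcript levels, detected by fluorescence after RT-PCR and capillary electrophoresis, served as the endpoint. HepG2 cells bearing transfected GAL4-UAS reporters responsive to NR-GAL4 chimeras were incubated with compound 24 h; DMSO defined baseline.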

[2] = target: Bile acid receptor (Homo sapiens) (UniProt Q96RI1); assay: ATG_FXR_TRANS: Attagene TRANS-FACTORIAL HepG2 Assay for Farnesoid X Receptor (FXR) (AID 2282979; active = hit-call score of the fitted dose curve at least 0.9, where 1 is the maximum;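 also: hits raise reporter mRNA above DMSO so AC50 marks FXR activation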); conditions: HepG2 Attagene TRANS FXR-GAL4 reporter transcription
Bile acid receptor (Homo sapiens), sequence (Q96RI1 whole entry, looked up, the tested form may be a part): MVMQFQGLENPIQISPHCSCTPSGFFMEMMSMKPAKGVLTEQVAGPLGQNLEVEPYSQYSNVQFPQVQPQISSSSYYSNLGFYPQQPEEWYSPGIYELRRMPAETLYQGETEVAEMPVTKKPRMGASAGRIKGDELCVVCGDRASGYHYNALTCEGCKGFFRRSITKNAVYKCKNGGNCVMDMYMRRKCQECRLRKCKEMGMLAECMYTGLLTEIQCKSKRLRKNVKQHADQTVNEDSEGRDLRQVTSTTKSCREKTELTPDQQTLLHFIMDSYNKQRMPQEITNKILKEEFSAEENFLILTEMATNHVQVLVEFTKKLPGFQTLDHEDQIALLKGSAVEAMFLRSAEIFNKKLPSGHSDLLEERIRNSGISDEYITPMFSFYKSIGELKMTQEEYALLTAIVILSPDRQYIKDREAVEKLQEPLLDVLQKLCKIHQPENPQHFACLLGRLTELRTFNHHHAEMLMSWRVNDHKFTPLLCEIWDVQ
Outline: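 Reporter transcripts from transfected HepG2 cells were measured 24 h after dosing, using RT-PCR with capillary electrophoresis of 6-FAM-labelled fragments. The read-out reflects activity of exogenous FXR-Gal4 chimera on GAL4-UAS units, with induction relative to DMSO.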

[3] = target: Oxysterols receptor LXR-alpha (Homo sapiens) (UniProt Q13133); assay: ATG_LXRa_TRANS: Attagene TRANS-FACTORIAL HepG2 Assay for human Liver X Receptor alpha (LXRa) (AID 2282980; active = hit-call score of the fitted dose curve at least 0.9, where 1 is the maximum); conditions: HepG2 Attagene TRANS reporter, LXRa transactivation
Oxysterols receptor LXR-alpha (Homo sapiens), sequence (Q13133 whole entry, looked up, the tested form may be a part): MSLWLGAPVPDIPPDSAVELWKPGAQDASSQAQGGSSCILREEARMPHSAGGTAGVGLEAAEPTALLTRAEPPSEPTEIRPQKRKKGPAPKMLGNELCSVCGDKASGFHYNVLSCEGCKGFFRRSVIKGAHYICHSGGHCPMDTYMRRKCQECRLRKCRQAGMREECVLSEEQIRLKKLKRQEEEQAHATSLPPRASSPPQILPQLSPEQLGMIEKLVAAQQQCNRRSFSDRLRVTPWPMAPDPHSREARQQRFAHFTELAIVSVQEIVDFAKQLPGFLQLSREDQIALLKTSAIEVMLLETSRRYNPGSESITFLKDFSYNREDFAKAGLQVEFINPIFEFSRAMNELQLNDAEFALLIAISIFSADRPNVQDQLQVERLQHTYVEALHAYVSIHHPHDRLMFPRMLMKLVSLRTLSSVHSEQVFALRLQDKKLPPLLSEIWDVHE
Outline: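 Chemical-induced reporter mRNA measured by RT-PCR with fluorescent labelling and capillary electrophoresis after 24 h dosing of transiently transfected HepG2 cells expressing exogenous NR-Gal4 chimeras; increases scored against DMSO baseline.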

[4] = target: Oxysterols receptor LXR-beta (Homo sapiens) (UniProt P55055); assay: ATG_LXRb_TRANS: Attagene TRANS-FACTORIAL HepG2 Assay for human Liver X Receptor beta (LXRb) (AID 2282981; active = hit-call score of the fitted dose curve at least 0.9, where 1 is the maximum); conditions: HepG2 Attagene TRANS GAL4-LXRb reporter, mRNA
Oxysterols receptor LXR-beta (Homo sapiens), sequence (P55055 whole entry, looked up, the tested form may be a part): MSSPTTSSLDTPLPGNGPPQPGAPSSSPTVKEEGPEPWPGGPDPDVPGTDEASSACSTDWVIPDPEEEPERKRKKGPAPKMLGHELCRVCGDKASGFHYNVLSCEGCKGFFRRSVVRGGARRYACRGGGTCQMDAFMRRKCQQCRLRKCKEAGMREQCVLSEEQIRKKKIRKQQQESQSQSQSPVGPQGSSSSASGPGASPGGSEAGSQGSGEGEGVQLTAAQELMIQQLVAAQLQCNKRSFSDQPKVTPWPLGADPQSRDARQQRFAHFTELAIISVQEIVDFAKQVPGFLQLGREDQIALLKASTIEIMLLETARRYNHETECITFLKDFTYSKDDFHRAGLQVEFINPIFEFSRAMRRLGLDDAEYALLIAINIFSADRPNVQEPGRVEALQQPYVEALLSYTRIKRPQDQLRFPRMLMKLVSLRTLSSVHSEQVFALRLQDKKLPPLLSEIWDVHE
Outline: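 HepG2 cells transiently transfected with GAL4-UAS reporter units for chimeric NR-Gal4 proteins, dosed for 24 h. Reporter transcripts measured by RT-PCR and capillary electrophoresis; gain-of-signal fitting relative to DMSO.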

[5] = ATG_M_32_TRANS: Attagene TRANS-FACTORIAL HepG2 Assay for M32 Transcription Factor (Internal Marker) (AID 2282984; active = hit-call score of the fitted dose curve at least 0.9, where 1 is the maximum;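 also: transcript level of a background control reporter unit measured by RT-PCR and capillary electrophoresis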); conditions: HepG2 Attagene TRANS M32 internal marker reporter
Outline: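 HepG2 cells transiently transfected with GAL4-UAS reporter units, dosed for 24 hours. Reporter mRNA quantified by RT-PCR, 6-FAM labelling, HpaI digestion and capillary electrophoresis; internal-marker signal fitted upward relative to DMSO.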

[6] = target: Nuclear receptor subfamily 4 group A member 2 (Homo sapiens) (UniProt P43354); assay: ATG_NURR1_TRANS: Attagene TRANS-FACTORIAL HepG2 Assay for human Nuclear Receptor Related Protein 1 (NURR1) (AID 2282985; active = hit-call score of the fitted dose curve at least 0.9, where 1 is the maximum); conditions: HepG2 Attagene TRANS reporter, mRNA readout
Nuclear receptor subfamily 4 group A member 2 (Homo sapiens), sequence (P43354 whole entry, looked up, the tested form may be a part): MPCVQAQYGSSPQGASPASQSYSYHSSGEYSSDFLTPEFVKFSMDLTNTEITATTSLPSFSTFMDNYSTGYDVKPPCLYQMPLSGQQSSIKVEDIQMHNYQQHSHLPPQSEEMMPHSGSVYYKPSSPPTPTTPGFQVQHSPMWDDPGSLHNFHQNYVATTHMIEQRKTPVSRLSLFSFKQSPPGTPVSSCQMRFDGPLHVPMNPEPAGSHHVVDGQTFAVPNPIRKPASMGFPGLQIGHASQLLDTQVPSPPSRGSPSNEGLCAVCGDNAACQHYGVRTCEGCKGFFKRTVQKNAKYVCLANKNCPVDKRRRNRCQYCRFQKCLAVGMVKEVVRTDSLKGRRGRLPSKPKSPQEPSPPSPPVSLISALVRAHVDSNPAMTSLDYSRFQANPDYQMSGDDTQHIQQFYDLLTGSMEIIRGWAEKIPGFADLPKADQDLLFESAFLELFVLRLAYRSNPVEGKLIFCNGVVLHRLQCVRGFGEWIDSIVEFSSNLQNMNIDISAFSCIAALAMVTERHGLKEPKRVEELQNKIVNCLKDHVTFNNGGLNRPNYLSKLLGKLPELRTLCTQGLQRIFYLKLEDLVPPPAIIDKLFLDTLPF
Outline: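 HepG2 cells transiently transfected with NURR1-Gal4 chimera and GAL4-UAS reporter units; after 24 hr compound exposure, reporter mRNA quantified by RT-PCR and capillary electrophoresis; gain of signal fitted against DMSO.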

[7] = target: Transcriptional activator Myb (Homo sapiens) (UniProt P10242); assay: ATG_Myb_CIS: Attagene CIS-FACTORIAL HepG2 Assay for human Myeloblastosis (Myb) Proto-Oncogene Transcription Factor (AID 2282986); conditions: HepG2 Attagene CIS-FACTORIAL Myb reporter transcription; actives raise or lower the signal
Outline: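 Transiently transfected HepG2 cells, treated 24 h. Reporter mRNA quantified by RT-PCR/capillary electrophoresis; bidirectional fit relative to DMSO.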

[8] = target: Nuclear respiratory factor 1 (Homo sapiens) (UniProt Q16656); assay: ATG_NRF1_CIS: Attagene CIS-FACTORIAL HepG2 Assay for human Nuclear Respiratory Factor 1 (NRF1) Orphan Gene (AID 2282987); conditions: HepG2 NRF1 cis-element reporter, Attagene multiplex; actives raise or lower the signal
Nuclear respiratory factor 1 (Homo sapiens), sequence (Q16656 whole entry, looked up, the tested form may be a part): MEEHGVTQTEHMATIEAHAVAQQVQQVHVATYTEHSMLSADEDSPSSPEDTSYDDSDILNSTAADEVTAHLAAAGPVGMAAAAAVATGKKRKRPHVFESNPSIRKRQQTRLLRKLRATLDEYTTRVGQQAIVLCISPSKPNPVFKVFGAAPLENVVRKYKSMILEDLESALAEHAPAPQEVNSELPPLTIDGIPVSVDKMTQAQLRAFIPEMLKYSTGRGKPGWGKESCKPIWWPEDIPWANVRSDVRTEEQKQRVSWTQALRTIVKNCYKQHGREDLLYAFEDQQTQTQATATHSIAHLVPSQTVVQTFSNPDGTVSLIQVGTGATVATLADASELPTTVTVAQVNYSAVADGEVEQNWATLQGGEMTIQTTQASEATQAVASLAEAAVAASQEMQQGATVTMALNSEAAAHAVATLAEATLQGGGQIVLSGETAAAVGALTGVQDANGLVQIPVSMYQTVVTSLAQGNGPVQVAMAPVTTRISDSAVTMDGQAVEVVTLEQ
Outline: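 Cells (HepG2, transient MRTU transfection) are exposed to compound for 24 h, then RNA isolated and reporter mRNA amplified and fluorescently labelled. Fragments are separated by capillary electrophoresis; signal change is fitted bidirectionally relative to DMSO.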

[9] = ATG_NFI_CIS: Attagene CIS-FACTORIAL HepG2 Assay for human Nuclear Factor I (NFI) (AID 2282989); conditions: HepG2 cis-regulatory reporter, NFI response element transcription; actives raise or lower the signal
Outline: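 Read-out: reporter mRNA via RT-PCR plus capillary electrophoresis with fluorescence detection. Transiently transfected HepG2 (endogenous TF activity on cis promoters), 24 h compound exposure; gain or loss of signal fitted against DMSO.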

[10] = target: Myc proto-oncogene protein (Homo sapiens) (UniProt P01106); assay: ATG_Myc_CIS: Attagene CIS-FACTORIAL HepG2 Assay for human Myelocytomatosis (Myc) Proto-Oncogene Transcription Factor (AID 2282990); conditions: HepG2, Attagene cis-reporter transcription factor activity; actives raise or lower the signal
Myc proto-oncogene protein (Homo sapiens), sequence (P01106 whole entry, looked up): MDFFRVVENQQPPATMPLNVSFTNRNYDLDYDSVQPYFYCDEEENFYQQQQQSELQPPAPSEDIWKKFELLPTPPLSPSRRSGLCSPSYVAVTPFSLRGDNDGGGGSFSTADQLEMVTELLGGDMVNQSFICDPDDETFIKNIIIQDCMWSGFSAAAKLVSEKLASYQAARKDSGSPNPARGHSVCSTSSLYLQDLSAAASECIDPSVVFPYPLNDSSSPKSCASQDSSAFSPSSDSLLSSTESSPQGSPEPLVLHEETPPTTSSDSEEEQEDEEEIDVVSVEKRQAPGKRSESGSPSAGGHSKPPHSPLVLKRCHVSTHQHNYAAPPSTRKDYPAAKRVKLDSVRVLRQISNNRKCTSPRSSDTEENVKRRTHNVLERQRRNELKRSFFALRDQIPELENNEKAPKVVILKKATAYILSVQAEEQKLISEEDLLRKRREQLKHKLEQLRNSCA
Outline: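 Transiently transfected HepG2 cells bearing cis-promoter reporter units for endogenous transcription factors; 24 h exposure. Reporter mRNA measured by RT-PCR, 6-FAM primer extension, HpaI cut and capillary electrophoresis; bidirectional fit relative to DMSO.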

[11] = ATG_NRF2_ARE_CIS: Attagene CIS-FACTORIAL HepG2 Assay for human Nuclear Factor Erythroid 2 Related Factor 2 (NFR2) response to Antioxidant Response Elements (ARE) (AID 2282992); conditions: HepG2 Attagene ARE/NRF2 reporter, transcription factor activity; actives raise or lower the signal;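 as to AC50: reporter mRNA level measured by RT-PCR and capillary electrophoresis fluorescence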
Outline: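 Cis-factorial assay: transfected HepG2 reporter library, 24 h dosing, mRNA readout via RT-PCR/CE; DMSO-referenced bidirectional analysis.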

[12] = ATG_Oct_MLP_CIS: Attagene CIS-FACTORIAL HepG2 Assay for human Octamer-Binding Transcription Factor (Oct) (AID 2282993); conditions: HepG2 Attagene cis-factorial Oct reporter, mRNA; actives raise or lower the signal
Outline: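 Read-out: reporter mRNA via RT-PCR plus capillary electrophoresis of 6-FAM-labelled fragments. Transiently transfected HepG2, 24 h exposure, endogenous TF activity on cis elements. Gain or loss of signal fitted relative to DMSO.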

[13] = target: Cellular tumor antigen p53 (Homo sapiens) (UniProt P04637); assay: ATG_p53_CIS: Attagene CIS-FACTORIAL HepG2 Assay for human p53 Transcription Factor (AID 2282994); conditions: HepG2 p53 cis-element reporter, Attagene mRNA; actives raise or lower the signal
Cellular tumor antigen p53 (Homo sapiens), sequence (P04637 whole entry, looked up): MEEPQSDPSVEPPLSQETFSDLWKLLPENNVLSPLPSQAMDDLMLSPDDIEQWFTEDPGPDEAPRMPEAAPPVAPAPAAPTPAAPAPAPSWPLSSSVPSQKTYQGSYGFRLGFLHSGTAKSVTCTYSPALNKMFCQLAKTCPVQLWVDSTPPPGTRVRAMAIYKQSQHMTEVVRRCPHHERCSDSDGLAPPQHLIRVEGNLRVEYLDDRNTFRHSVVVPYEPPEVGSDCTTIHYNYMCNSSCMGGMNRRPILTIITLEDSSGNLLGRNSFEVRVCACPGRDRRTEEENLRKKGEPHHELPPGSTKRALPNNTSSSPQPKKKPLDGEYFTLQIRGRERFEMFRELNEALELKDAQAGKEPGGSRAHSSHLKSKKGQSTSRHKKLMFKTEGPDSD
Outline: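 Using HepG2 hepatoma cells carrying cis-acting multiplexed reporters, mRNA induction is detected after a 24 h exposure. Gain- and loss-of-signal responses are fitted relative to DMSO-treated cells.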

[14] = ATG_M_06_TRANS: Attagene TRANS-FACTORIAL HepG2 Assay for M06 Transcription Factor (Internal Marker) (AID 2282983; active = hit-call score of the fitted dose curve at least 0.9, where 1 is the maximum); conditions: HepG2 Attagene TRANS M06 internal marker reporter
Outline: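 Cells: HepG2, transient multi-reporter transfection. Exposure: 24 h. Detection: RT-PCR, 6-FAM labelling, HpaI digestion (2 h, 37 °C), capillary electrophoresis. Baseline: DMSO.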

[15] = ATG_NF_kB_CIS: Attagene CIS-FACTORIAL HepG2 Assay for human Nuclear Factor Kappa B (NF-kB) (AID 2282991); conditions: HepG2 Attagene cis-factorial NF-kB reporter mRNA; actives raise or lower the signal
Outline: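 Measures mRNA induction of an NF-kB-responsive cis-element reporter in HepG2 cells transfected with multiple reporter units, sampled 24 h post-dosing; quantified by fluorescence after RT-PCR and capillary electrophoresis, fitted for activation or inhibition against DMSO.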

[16] = target: Hepatocyte nuclear factor 4-alpha (Homo sapiens) (UniProt P41235); assay: ATG_HNF4a_TRANS: Attagene TRANS-FACTORIAL HepG2 Assay for human Hepatocyte Nuclear Factor 4 alpha (HNF4a) (AID 2282982; active = hit-call score of the fitted dose curve at least 0.9, where 1 is the maximum); conditions: HepG2 HNF4a transactivation reporter, mRNA readout
Hepatocyte nuclear factor 4-alpha (Homo sapiens), sequence (P41235 whole entry, looked up, the tested form may be a part): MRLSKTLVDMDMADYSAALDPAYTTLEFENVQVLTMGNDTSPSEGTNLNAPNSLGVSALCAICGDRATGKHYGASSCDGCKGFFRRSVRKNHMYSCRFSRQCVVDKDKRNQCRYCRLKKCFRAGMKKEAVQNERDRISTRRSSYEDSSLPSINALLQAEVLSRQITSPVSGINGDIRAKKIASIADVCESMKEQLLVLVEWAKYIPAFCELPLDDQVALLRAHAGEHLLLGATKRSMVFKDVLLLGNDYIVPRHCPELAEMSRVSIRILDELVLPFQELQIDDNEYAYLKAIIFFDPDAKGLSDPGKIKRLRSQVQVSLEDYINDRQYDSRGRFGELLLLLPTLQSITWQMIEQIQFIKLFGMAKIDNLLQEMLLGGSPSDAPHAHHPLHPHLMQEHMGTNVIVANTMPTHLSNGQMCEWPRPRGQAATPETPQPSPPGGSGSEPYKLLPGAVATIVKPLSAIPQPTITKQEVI
Outline: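 HepG2 cells transiently transfected with HNF4a-Gal4 chimera and GAL4-UAS reporter units, dosed for 24 h. Reporter mRNA measured by RT-PCR, fluorescent primer extension and capillary electrophoresis; gain-of-signal fitted relative to DMSO.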

[17] = BSK_3C_TissueFactor: BioMAP Diversity Plus: 3C Assay for Tissue Factor Biomarker Activity (AID 2282997); conditions: BioMAP 3C HUVEC, tissue factor biomarker readout; actives raise or lower the signal
Outline: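 Dosing of human umbilical vein endothelial cells preceded a 24 h incubation. Tissue Factor was then read by ELISA, with increases and decreases both scored relative to DMSO controls.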

[18] = BSK_3C_uPAR: BioMAP Diversity Plus: 3C Assay for Urokinase-type plasminogen activator receptor (uPAR) Biomarker Activity (AID 2282998); conditions: BioMAP 3C HUVEC, uPAR biomarker ELISA; actives raise or lower the signal
Outline: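 HUVEC primary cells; 24 h post-dose; uPAR by ELISA; gain or loss of signal fitted bidirectionally vs DMSO baseline.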

[19] = BSK_3C_VCAM1: BioMAP Diversity Plus: 3C Assay for Vascular cell adhesion molecule 1 (VCAM1) Biomarker Activity (AID 2282999); conditions: BioMAP 3C HUVEC, VCAM1 ELISA, cytokine-stimulated; actives raise or lower the signal
Outline: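 Human umbilical vein endothelial cells (3C system), biomarker read by ELISA 24 h after dosing; bidirectional fit against DMSO baseline. Cytotoxicity tracked by SRB total-protein staining in parallel cultures at biomarker time.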

[20] = BSK_4H_Eotaxin3: BioMAP Diversity Plus: 4H Assay for Eotaxin 3 Biomarker Activity (AID 2283000); conditions: primary human endothelial cells (HUVEC); actives raise or lower the signal;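 also: CCL26 protein level quantified by ELISA in parallel with SRB cytotoxicity check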
Outline: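 Human umbilical vein endothelial cells (BSK_4H system) dosed with test chemical; Eotaxin-3 (CCL26) measured by ELISA 24 h after dosing. Bidirectional curve fitting relative to DMSO negative control as baseline.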

## CN(C)CCOc1ccc(/C(=C(/CCCl)c2ccccc2)c2ccccc2)cc1
[1]
  outcome: inactive
[2]
  outcome: inactive
[3]
  outcome: inactive
[4]
  outcome: inactive
[5]
  outcome: inactive
[6]
  outcome: inactive
[7]
  outcome: inactive
[8]
  outcome: inactive
[9]
  outcome: inactive
[10]
  outcome: inactive
[11]
  AC50: 2.47 µM (active)
[12]
  outcome: inactive
[13]
  outcome: inactive

## CC1C2CC(CC2C2CCCC(O)C2)C1(C)C (stereo unspecified)
[1]
  outcome: inactive
[2]
  AC50: 58.4 µM (active)
[3]
  AC50: 33.4 µM (active)
[4]
  AC50: 62.5 µM (active)
[14]
  outcome: inactive
[5]
  outcome: inactive
[6]
  outcome: inactive
[7]
  outcome: inactive
[8]
  outcome: inactive
[9]
  outcome: inactive
[10]
  outcome: inactive
[15]
  outcome: inactive
[11]
  outcome: inactive
[12]
  outcome: inactive
[13]
  outcome: inactive

## COc1cc(Cl)c(OC)cc1N
[1]
  outcome: inactive
[2]
  outcome: inactive
[3]
  outcome: inactive
[16]
  outcome: inactive
[14]
  outcome: inactive
[7]
  outcome: inactive
[8]
  outcome: inactive
[9]
  outcome: inactive
[10]
  outcome: inactive
[12]
  outcome: inactive
[17]
  outcome: inactive
[18]
  outcome: inactive
[19]
  outcome: inactive
[20]
  outcome: inactive

## CCCCCCCCCCCC(=O)OC[C@@H](O)[C@H]1OC[C@H](O)[C@H]1O
[1]
  outcome: inactive
[2]
  outcome: inactive
[3]
  outcome: inactive
[4]
  outcome: inactive
[16]
  outcome: inactive
[14]
  outcome: inactive
[5]
  outcome: inactive
[7]
  outcome: inactive
[8]
  outcome: inactive
[9]
  outcome: inactive
[10]
  outcome: inactive
[15]
  outcome: inactive
[11]
  outcome: inactive
[12]
  outcome: inactive
[13]
  outcome: inactive

## IC(I)I
[1]
  outcome: inactive
[2]
  outcome: inactive
[3]
  outcome: inactive
[4]
  outcome: inactive
[6]
  outcome: inactive
[7]
  outcome: inactive
[8]
  outcome: inactive
[9]
  outcome: inactive
[10]
  outcome: inactive
[11]
  outcome: inactive
[12]
  outcome: inactive
[13]
  outcome: inactive
[17]
  outcome: inactive
[18]
  outcome: inactive
[19]
  outcome: inactive
[20]
  outcome: inactive

## CCCCCCC(C)Nc1ccc(Nc2ccccc2)cc1 (stereo unspecified)
[1]
  outcome: inactive
[2]
  outcome: inactive
[3]
  outcome: inactive
[4]
  outcome: inactive
[14]
  outcome: inactive
[6]
  AC50: 39.5 µM (active)
[7]
  outcome: inactive
[8]
  outcome: inactive
[10]
  outcome: inactive
[15]
  outcome: inactive
[11]
  AC50: 24.1 µM (active)
[12]
  outcome: inactive

## NCC1CCCC(CN)C1 (stereo unspecified)
[1]
  outcome: inactive
[2]
  outcome: inactive
[4]
  outcome: inactive
[16]
  outcome: inactive
[14]
  outcome: inactive
[5]
  outcome: inactive
[7]
  outcome: inactive
[8]
  outcome: inactive
[9]
  outcome: inactive
[10]
  outcome: inactive
[15]
  outcome: inactive
[11]
  outcome: inactive
[12]
  outcome: inactive
[13]
  outcome: inactive

## Nc1ccc2cc(S(=O)(=O)O)cc(O)c2c1N=Nc1ccccc1C(F)(F)F
[1]
  outcome: inactive
[2]
  outcome: inactive
[3]
  outcome: inactive
[4]
  outcome: inactive
[16]
  outcome: inactive
[5]
  outcome: inactive
[6]
  outcome: inactive
[7]
  outcome: inactive
[8]
  outcome: inactive
[9]
  outcome: inactive
[10]
  outcome: inactive
[11]
  outcome: inactive
[12]
  outcome: inactive

## CCCCCCCCCCCCCC(=O)OCC(O)CO (stereo unspecified)
[1]
  outcome: inactive
[2]
  outcome: inactive
[4]
  outcome: inactive
[16]
  outcome: inactive
[14]
  outcome: inactive
[5]
  outcome: inactive
[7]
  outcome: inactive
[8]
  outcome: inactive
[9]
  outcome: inactive
[10]
  outcome: inactive
[15]
  outcome: inactive
[11]
  AC50: 112 µM (active)
[12]
  outcome: inactive
[13]
  outcome: inactive
